From PubChem BioAssay (NCATS) come the findings set out here.

Results filed as inconclusive are left out. Values without a mark were called inactive. Activity calls are given as the source filed them. Calls come from the whole dose curve; as a rule, active = well fitted curve in the direction sought with a large enough effect; inconclusive = small, poorly fitted or top-dose-only effect, or another doubt; inactive = no such curve, though single readings can be large; an effect the other way counts as inactive or inconclusive.

One assay concerns Tov-21-G. The assay is described as follows: Primary qHTS to identify gynecologic anti-cancer compounds using libraries of approved drugs and bioactive compounds (AID 1345084). Note: nearly all actives have a fitted effect of over 55% in size. The following applies: Gynecologic cancer cell panel viability, ATPlite luminescence, 48 h; series mostly up to 57.5 µM. The method in brief:
(§1)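 In this quantitative HTS, cell killing is estimated from loss of ATP-dependent luciferase light. Cells see five compound concentrations over a 48 h exposure.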
(In qHTS, concentration-response curves come from the screen itself.)

A further assay relates to Tov112D. The assay is described as above. To be noted: Gynecologic cancer cell panel viability, ATPlite luminescence, 48 h; series mostly up to 57.5 µM. The method in brief:
as §1
(In general: In ATP-based viability assays light output follows the ATP content of the culture.)

Another assay deals with SKOV3. The assay is described as above. The following applies: Gynecologic cancer cell panel viability, ATPlite luminescence, 48 h; series mostly up to 57.5 µM. Put shortly: as §1
The nature of assay [1]: Drug repurposing screens with cells derived from glioblastoma tumor samples (AID 1345199). Note: nearly all actives have a fitted effect of over 40% in size. To be noted: GBM patient neurospheres viability, ATP luminescence, 48 h. The method in brief: (§2)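 Primary testing used CD133+ neurospheres from four GBM patients, seven concentrations, 48 h exposure and ATP-based viability; confirmation added three slower-growing patient lines.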
Another assay has as its system astro. Described as above. The following applies: viability, ATP luminescence, 48 h; series mostly up to 45.9 µM. Put shortly: as §2
The mark [2] stands for this setting: at 46.1 µM (top of the series), tumour line C.
Where [3] appears, read: at 45.9 µM (top of the series), tumour line B.
Where [4] appears, read: at 45.9 µM (top of the series), tumour line D.
% is set by controls: 0 for no effect and ±100 for the full control effect; potency is the fitted concentration of half-maximal effect.

In the case of `CCC(=C(c1ccc(OCCN2CCCC2)cc1)c1ccc(OCCN2CCCC2)cc1)c1ccccc1`, the Potency entry with Tov-21-G and in the assay with Tov112D was “inactive” in each case.
`Cc1ccc(O)cc1Nc1ccnc(Nc2cccc(C(N)=O)c2)n1`: the Potency with Tov-21-G is 10 µM (active).
On to `CCc1cc(C(N)=O)ccc1-n1nc(C(C)C)c2c(-n3cnc(-c4cnn(C)c4)c3)ccnc21`, for which the Potency with Tov-21-G is 3.55 µM (active).
As for `Cc1cc2occ(CN(C)CCN(C)Cc3cn(-c4cccc(C(F)(F)F)c4)c4ccccc34)c(=O)c2cc1C`, the Potency in the assay with Tov-21-G was 28.2 µM (active).
`Cc1nc(NC(=O)N2CCCC2C(N)=O)sc1-c1ccnc(C(C)(C)C(F)(F)F)c1` (stereo unspecified): the Potency in the assay with SKOV3 is 8.91 µM (active). The Potency entry with Tov-21-G and in the assay with Tov112D was “inactive” each time.
Consider `CN[C@H]1CC[C@@H](c2ccc(Cl)c(Cl)c2)c2ccccc21`, for which the Potency was 28.2 µM (active) in the assay on SKOV3; 2.24 µM (active) in assay [1] (tumour line A); 17.8 µM (active) in assay [1] (tumour line B); 6.31 µM (active) in assay [1] (tumour line D); 20 µM (active) in the assay on astro. In addition, the activity, negative = cell killing in assay [1] (setting [2]) was 17.5%.
In the case of `COc1ccc(C#Cc2ccc(C(=O)N3CCC[C@@H](O)C3)c(F)c2)cc1`, the Potency in the assay with SKOV3 is 8.91 µM (active); in the assay with Tov-21-G it was 7.08 µM (active); with Tov112D, 8.91 µM (active).
With `C[C@@H]1CCCN1CCc1cc2cc(-c3ccc(C#N)cc3)ccc2o1`, the Potency result with SKOV3, in the assay on Tov-21-G and in the assay with Tov112D was “inactive” in each case.
Consider `Fc1ccc(-n2cc(CCCCN3CCC4(CC3)OCc3ccccc34)c3ccccc32)cc1`, for which, in the assay with Tov-21-G, the Potency result was “inactive”.
For `Fc1ccc2[nH]ccc2c1-c1nc(N2CCOCC2)c2sc(CN3CCN(CC4CC4)CC3)cc2n1`, the Potency entry in the assay on Tov-21-G and in the assay with Tov112D was “inactive” in each case.
As to `C=C1CC2[C@@]3(C)C=CC(=O)C(C)(C)C3=C(O)C(=O)[C@@]2(C)C2(C(=O)OC)C(=O)C(C)OC(=O)[C@@]12C` (stereo partly specified), the Potency result in the assay with Tov-21-G and in the assay with Tov112D was “inactive” in each case.
In the case of `CC(O)(C(=O)O)C1CCC2(C)C1CCC1(C)C2CCC2C3(C)CCC(O)C(C)(COC4OC(CO)C(O)C(O)C4O)C3CCC21C` (stereo unspecified), the Potency with Tov112D is 8.91 µM (active).
For `C=C1C(=O)O[C@@H]2[C@H]3C(C)=CC(=O)C3=C(C)CC[C@@H]12`, the Potency in the assay with Tov-21-G is 28.2 µM (active). Further, in the assay with Tov112D, the Potency entry is “inactive”.
`CC(=O)[C@@]1(O)CC[C@H]2[C@@H]3C=C(Cl)C4=CC(=O)CC[C@]4(C)[C@H]3CC[C@@]21C`: the activity, negative = cell killing was -7.69% in assay [1] (setting [3]), -22.6% in assay [1] (setting [4]) and -23.8% in assay [1] (setting [2]). In assay [1] (tumour line A), the Potency was 12.6 µM (active).
As for `COc1cc(N2CCOCC2)ccc1NC(=O)c1csc(-c2cccnc2)n1`, in the assay on Tov112D, the Potency result is “inactive”.
On the same count and under the same terms, the result for `CC(C)C[C@@H]1NC(=O)[C@@H](Cc2ccccc2)NC(=O)C(CCCCCC(=O)C2CO2)NC(=O)[C@@H]2CCCCN2C1=O` (stereo partly specified) reads “inactive”; that for `NC(=O)c1cnc(N[C@@H]2CCCC[C@H]2N)nc1Nc1cccc(-n2nccn2)c1`, “inactive”.
As for `CC(=O)NC(C(=O)O[C@H]1CCC(C)(C)[C@@H]2CC=C3C(=O)OCC3(O)[C@@]12C)C(C)C` (stereo partly specified), the Potency result in the assay on Tov-21-G and with Tov112D was “inactive” each time.
Take `CCCc1cc(C)[nH]c(=O)c1CNC(=O)c1cc(-c2ccc(N3CCN(C(C)C)CC3)nc2)cc2c1cnn2C(C)C`: the Potency entry with Tov-21-G and in the assay on Tov112D was “inactive” each time.
For `Cc1cc(Nc2ccccc2C(=O)O)ccc1Cl`, the activity, negative = cell killing is -5.77% in assay [1] (setting [3]), -31.8% in assay [1] (setting [4]) and -18% in assay [1] (setting [2]).
Turning to `O=C(O)c1cc2ccccc2c(Cc2c(O)c(C(=O)O)cc3ccccc23)c1O`, the activity, negative = cell killing in assay [1] (setting [3]) is 5.19%; in assay [1] (setting [4]), -18.5%; in assay [1] (at 46 µM (top of the series), tumour line A), -27.5%; in assay [1] (setting [2]), -1.97%.
Consider `N#Cc1cnc2c(Cl)cc(NCc3cn(CCN4CCCCCC4)nn3)cc2c1Nc1ccc(F)c(Cl)c1`, for which the Potency entry with Tov-21-G and in the assay with Tov112D was “inactive” throughout.
With `Cn1ncc(Cl)c1-c1cc(C(=O)NC(CN)Cc2ccc(F)c(F)c2)oc1Cl` (stereo unspecified), the Potency result with Tov112D is “inactive”.
Regarding `C/C(=N\N=C(N)N)c1cc(NC(=O)CCCCCCCCC(=O)Nc2cc(/C(C)=N/N=C(N)N)cc(/C(C)=N/N=C(N)N)c2)cc(/C(C)=N/N=C(N)N)c1`, in the assay on Tov112D, the Potency result was “inactive”.
As for `CCCCCCCCCCCCCCCC(=O)O[C@@H]1CC(C)=C(/C=C/C(C)=C/C=C/C(C)=C/C=C/C=C(C)/C=C/C=C(C)/C=C/C2=C(C)C[C@@H](OC(=O)CCCCCCCCCCCCCCC)CC2(C)C)C(C)(C)C1`, the activity, negative = cell killing in assay [1] (setting [3]) is -12.7%. For the same molecule, the Potency in assay [1] (tumour line A) was 11.2 µM (active).
For the molecule `COc1cc(CCc2cc(NC(=O)c3ccc(N4CC(C)NC(C)C4)cc3)n[nH]2)cc(OC)c1` (stereo unspecified), the Potency entry with Tov112D was “inactive”.
For the molecule `CCc1c[nH]c2ncnc(N3CC[C@](N)(CNC(=O)c4ccc(F)cc4F)C3)c12`, the Potency in the assay on Tov-21-G was 1 µM (active). Besides, the Potency entry in the assay on Tov112D is “inactive”.
As for `O=C(Nc1ccc(N2C(=O)[C@@H]3[C@H](C2=O)[C@@H]2C=C[C@H]3C2)c(Cl)c1)c1ccccn1`, the Potency entry in the assay with Tov112D was “inactive”.
As for `Cc1ccc(NC(=O)C(C)C)cc1C1CCN(Cc2ccc(Oc3ccc(F)c(F)c3)cc2)CC1`, the Potency entry with Tov112D was “inactive”.
As to `N#Cc1cc(CN2CCC(Nc3ncnc4sc(Cl)cc34)CC2)ccc1F`, in the assay with Tov112D, the Potency entry is “inactive”.
For `CCC(=O)Oc1ccc2c(c1)CC[C@@H]1[C@@H]2CC[C@]2(C)[C@@H](OC(=O)CC)CC[C@@H]12`, the activity, negative = cell killing was -0.785% in assay [1] (setting [3]), -16.9% in assay [1] (setting [4]) and -12.6% in assay [1] (setting [2]). In assay [1] (tumour line A), the Potency is 12.6 µM (active).
Consider `CC(=O)Nc1nc(C)c(-c2nc(N3CCCC(O)C3)no2)s1` (stereo unspecified), for which, in the assay with Tov112D, the Potency result was “inactive”.
As for `CN(C)C(=O)NC1(c2ccccc2)CCN(CCC[C@]2(c3ccc(Cl)c(Cl)c3)CCCN(C(=O)c3ccccc3)C2)CC1`, the Potency entry in the assay with Tov112D was “inactive”.
On to `Cc1cc(-n2c(=O)[nH]c(=O)n(C)c2=O)ccc1Oc1ccc(S(=O)(=O)C(F)(F)F)cc1`, for which the activity, negative = cell killing in assay [1] (setting [3]) was -20.8%. The Potency in assay [1] (tumour line C) is 20.6 µM (active).
